This is a sample that favours compounds with a hit; in the whole collection about 6.4% have one here.
Luc counter: blocks Kinase-Glo luciferase, a counter-screen artifact; Q27757; Kinase-Glo luciferase, ATP luminescence, 8 min; Potency, µM (doses to about 38.3 µM), inactives show at the top dose activity change, negative = inhibition, usual class: inhibitors; hit rate 0.28% among 200,000; AID 1379; further: nearly all actives have a fitted effect of over 60% in size
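Inhibition of Kinase-Glo luciferase light generation was assessed at 10 uM ATP in pH 7.2 imidazole buffer, with luminescence measured after eight minutes at ambient temperature.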
VP16 counter: Gal4-VP16 reporter inhibition counter-screen. Drosophila S2 Gal4-VP16 UAS-luciferase, luminescence, 20 h. Potency, µM (titrated, usually from 53.6 µM), for the others: at the highest dose activity, negative = inhibition, actives largely listed as inhibitors. hit rate 3.5% among 310,000;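 further: Gal4-VP16 expression switched on by copper sulfate through the metallothionein promoter; nearly all actives have a fitted effect of over 50% in size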
RORg inh: ROR gamma (mouse) transcription inhibition; P51450; Drosophila S2 Gal4-RORgamma UAS-luciferase reporter, 20 h; Potency, µM (titrated, usually from 53.6 µM), without a hit: at the highest dose activity change, negative = inhibition, actives largely listed as inhibitors; hit rate 5.4% among 310,000; further: nearly all actives have a fitted effect of over 60% in size
Target sequence (P51450 whole entry, looked up, the tested form may be a part): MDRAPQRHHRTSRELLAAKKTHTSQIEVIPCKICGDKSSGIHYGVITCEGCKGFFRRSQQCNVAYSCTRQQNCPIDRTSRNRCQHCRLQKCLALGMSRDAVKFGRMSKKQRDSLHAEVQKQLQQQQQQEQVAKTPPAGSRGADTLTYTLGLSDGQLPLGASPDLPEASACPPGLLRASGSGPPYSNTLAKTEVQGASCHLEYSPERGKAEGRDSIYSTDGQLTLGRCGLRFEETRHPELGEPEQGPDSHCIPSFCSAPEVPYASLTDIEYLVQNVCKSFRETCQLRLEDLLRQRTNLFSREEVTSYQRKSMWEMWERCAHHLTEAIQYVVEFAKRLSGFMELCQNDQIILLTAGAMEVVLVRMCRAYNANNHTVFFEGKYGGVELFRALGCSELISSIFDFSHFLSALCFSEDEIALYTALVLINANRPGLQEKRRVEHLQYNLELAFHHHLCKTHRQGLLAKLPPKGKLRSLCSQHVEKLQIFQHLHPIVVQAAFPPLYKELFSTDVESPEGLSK
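In this cell-based reporter format, copper sulfate (700 uM final) drives Gal4–ROR gamma fusion expression from a metallothionein promoter in Drosophila Schneider cells; compounds preincubated 1 hr, reporter read after 20 hr at ambient temperature.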
* hit, by the source's call; ? = inconclusive; / = no result shown; [ ] = dose if it differs, or a comment. The call rests on the fitted dose curve; in most records, active means well fitted curve in the direction sought with a large enough effect; inconclusive means small, poorly fitted or top-dose-only effect, or another doubt; inactive means no such curve, though single readings can be large; an effect the other way counts as inactive or inconclusive. On the % scale 0 is the no-effect control and ±100 the full control effect; potency means the concentration at half of the fitted maximal effect.

SMILES	Luc counter	VP16 counter	RORg inh
CC(C)(C)c1ccc(C(=O)NCCC(=O)N2CCC3(CC2)NCCc2[nH]cnc23)cc1	/	-1.9%	-20.0%
CC(=O)Nc1ccc2c(c1)nc(C)n2-c1ccccc1	/	29.7%	66.3%
CCCCOc1ccc(C2/C(=C(\O)c3ccc4c(c3)OCCO4)C(=O)C(=O)N2CCCN2CCOCC2)cc1 (stereo not drawn)	/	-6.0%	4.3%
Cc1[nH]c(=O)[nH]c(=O)c1/C=N/NC(=O)[C@@H](NC(=O)OC(C)(C)C)C(C)C	4.8%	-5.7%	-18.0%
CC(C)(C)c1nnc(N/N=C/c2ccc(Br)cc2)n(N)c1=O	-1.6%	2.82µM*	2.82µM*
CCCC(=O)NC(=S)Nc1cccc2c(O)cccc12	0.1%	?	12.6µM*
CCNC(=S)/N=C(/Nc1ccccc1)Nc1nc(C)cc(C)n1	/	3.16µM*	0.794µM*
Cc1cc(S(=O)(=O)Nc2nc(CN3CCOCC3)nc3sc4c(c23)CCCC4)ccc1F	-3.4%	1.1%	-1.9%
Cc1ccc(C(=O)NNc2cc(N3CCCC3)nc(N3CCCC3)n2)cc1	-1.0%	?	5.01µM*
CC1(C)C(=O)C(c2ccccc2)=C2CN3C(=O)N(CCc4ccccc4)C(=O)C3(Cc3ccccc3)C=C21 (stereo not drawn)	-3.4%	8.8%	-2.8%
COCCN(CC(=O)NCC1CCCO1)C(=O)CCC(=O)Nc1ccccn1 (stereo not drawn)	-0.4%	0.6%	0.0%
Clc1ccc(N=c2ssnc2Cl)nc1	-2.9%	-6.8%	10µM*
CN(C)CC(C)(C)CN=Cc1c(O)[nH]c2ccccc12	/	-2.2%	-39.0%
CCC1CCCCN1S(=O)(=O)c1ccc(C(=O)Nc2nnc(C3CC3)o2)cc1 (stereo not drawn)	/	0.316µM*	0.316µM*
Clc1ccc(C(c2ccccc2)N2CCN(c3ccccn3)CC2)cc1 (stereo not drawn)	/	12.0%	-21.6%
CCOC(=O)N1CCN(C(=O)c2cc(COc3c(F)cccc3F)on2)CC1	/	?	-1.7%
CCCn1c(C)nc2c(NCCCCN3CCCC3)nc(C)nc21	-3.4%	6.7%	-10.4%
COc1cc2c(cc1OC)C(c1c[nH]c3ccccc13)NCC2 (stereo not drawn)	1.5%	-6.7%	9.7%
COc1cc(NC(=O)c2ccccc2Cl)c2ncccc2c1	/	0.0%	41.7%
Cc1cc(-n2[nH]c(C)c(C)c2=O)nc(-c2ccccc2O)n1	0.6%	?	11.2µM*
O=C1c2ccccc2NC(c2ccc(O)cc2)N1/N=C/c1ccc(O)cc1 (stereo not drawn)	-1.4%	24.0%	-15.9%
CC(C)(C)c1ccc(/C=N/Nc2cccc(C(=O)O)c2)cc1	-2.2%	6.4%	6.7%
CC(C)(C)C1=NN(C(=O)c2ccccc2)C(O)(C(C)(C)C)C1 (stereo not drawn)	-3.0%	1.7%	7.2%
O=C(CC1C(=O)NCCN1Cc1ccc(-c2ccccc2)cc1)NCCOc1cccnc1 (stereo not drawn)	-2.6%	20µM*	2.8%
COc1ccc(C(=O)NCc2ccc3c(c2)CCO3)cc1	/	-7.8%	-5.8%
SMILES	Luc counter	VP16 counter	RORg inh
Cc1cc(C(=O)NNC(=S)NCC(C)C)no1	0.2%	-24.0%	7.94µM*
Cc1nn(-c2ccc(F)cc2)c(Cl)c1/C=C1\C(=O)Nc2ccccc21	-1.4%	-20.9%	16.0%
CCC1=NN(C(=O)C(=O)Nc2ccc(Br)cc2)C(O)(C(F)(F)F)C1 (stereo not drawn)	-5.9%	5.01µM*	2.82µM*
CC(C)NC(=O)c1ccc2c(c1)nnn2C	-2.7%	/	4.6%[0.365 µM]
CCOC(=O)CN=C1CC(C)(C)CC2=C1Sc1ncnc(N(C)C)c1N2	-1.4%	?	11.2µM*
Cc1nnc(SCC(=O)NCC(=O)Nc2ccc(F)c(F)c2F)n1Cc1ccccc1	2.1%	-6.8%	5.3%
Cc1cccc(C)c1OCC(=O)NC1CC1	/	-3.7%	?
COc1ccc(C2CC(c3ccccc3)Oc3cc(OC)ccc32)cc1 (stereo not drawn)	/	2.6%	10.3%
Cc1cccc(C(=O)NCCc2nnc(SCC(=O)Nc3cccc(C(=O)O)c3)n2C)c1	/	0.8%	2.2%
Cc1c(NC(=O)C2CCCCC2)cc(C(=O)N2CCOCC2)cc1[N+](=O)[O-]	0.2%	4.8%	3.4%
CN1CCN(C(=S)Nc2ccc(Oc3ccccc3)cc2)CC1	1.0%	0.3%	11.2µM*
Cc1ccccc1NC(=O)Nc1ccc2c(c1)CCC2	/	28.9%	-4.3%
COc1ccc(CCNC(=O)c2ccc3c(c2)NC(=O)C(CSCc2cc(C)ccc2C)N3)cc1OC (stereo not drawn)	/	-5.7%	-10.0%
CCOC(=O)c1cc(C(=O)c2ccccc2O)cn2c(=O)c3c(C)c(C)sc3nc12	-1.0%	-1.8%	6.5%
Cc1cc([N+](=O)[O-])nn1CC(=O)N1N=C(C(F)F)CC1(O)C(F)F (stereo not drawn)	0.8%	-18.3%	-2.9%
CCOC(=O)C1=C(C)NC(=S)NC1c1cccc(O)c1 (stereo not drawn)	-8.1%	-0.4%	-15.5%
COc1ccc2c(-c3ccccc3)cc(=S)[nH]c2c1	/	?	1µM*
[O-]/C(=C(\C(=S)Nc1cccc2ccccc12)[n+]1ccccc1)c1ccc2c(c1)OCCO2	2.2%	?	12.6µM*
CC1CCN(c2ccccc2NC(=S)NC(=O)c2ccc(-c3cccc([N+](=O)[O-])c3)o2)CC1	0.7%	-3.0%	1µM*
CCOC(=O)/C=C/CCCC=O	1.2%	4.8%	12.6%
COc1cccc(C(=O)CC2c3c(c(Br)c4c(c3OC)OCO4)CCN2C)c1 (stereo not drawn)	-1.4%	-12.1%	7.2%
O=C(CSc1nc(-c2ccccc2)nc2ccccc12)Nc1nccs1	-0.7%	?	11.2µM*
COc1ccc2nc(C)cc(N/N=C/c3ccc(F)cc3)c2c1	/	5.01µM*	3.98µM*
COC(=O)N1CCC2(CC1)CN(c1ccccc1)C2	-0.4%	6.6%	23.6%
CC1CCN(Cc2c(C(=O)N/N=C/c3ccc(OC(C)C)cc3)nnn2-c2nonc2N)CC1	/	-5.7%	-9.6%
SMILES	Luc counter	VP16 counter	RORg inh
C[C@@H]1O[C@@H](O)[C@@H](O)[C@H](O)[C@H]1O	-2.3%[7.66 µM]	/	/
O=C(Nc1ccncc1)c1ccccc1F	6.9%	-0.1%	1.7%
COc1ccccc1-c1nc2ccc(Cl)cc2c(=O)n1O	/	-10.5%	-30.5%
O=C(c1cc(Br)c[nH]1)N1CCSCC1	/	-4.8%	0.3%
Cc1ccc(C(=O)Nc2nnc(-c3ccncc3)o2)cc1	-7.1%	5.3%	-0.3%
Cc1cccc(NC(=S)N/N=C/c2c[nH]c3ccccc23)c1	-1.9%	5.62µM*	2.51µM*
Cc1ccccc1-n1c(C)cc(/C=N/NC(=O)c2ccncc2)c1C	-3.8%	10µM*	2.82µM*
COC(=O)c1cccc(NC(=O)CSc2nnc(C)o2)c1	/	0.7%	-5.6%
Cc1ccn(Cc2n[nH]c(=S)n2Cc2ccccc2)n1	-1.8%	-10.1%	-40.5%
CC(C)c1ccc2[nH]c(O)c(N=NC(=O)c3ccc(CSc4nncn4C)cc3)c2c1	4.0%	-0.7%	5.5%
COC(=O)C1=C(C)N(Cc2ccccc2)C2=C(C(C)=O)C(c3ccccc3)[C@@](O)(C(=O)OC)C(=O)N2C1c1ccccc1 (stereo partly drawn)	/	2.8%[10 µM]	-3.2%[10 µM]
COc1cccc(C(=O)NCC2(c3ccccc3)CCCC2)c1OC	/	-7.4%	11.9%
O=c1c2ccccc2[nH]c(=S)n1CCCN1CCC(Cc2ccccc2)CC1	/	?	7.94µM*
O=C(COc1ccc(Cl)cc1Cl)NC(=S)Nc1ccc(CN2CCOCC2)cc1	/	?	15.8µM*
COc1ccc(CCNC(=O)c2cccc(NC(=O)CC3SC(N4CCCCC4)=NC3=O)c2)cc1OC (stereo not drawn)	/	1.6%	1.7%
